From ChEMBL document CHEMBL2218924, “A broad activity screen in support of a chemogenomic map for kinase signalling research and drug discovery” (Biochem J, 2013)

What was measured:
[1] = biological target: Serine/threonine-protein kinase 33 (Homo sapiens) (UniProt Q9BYT3); conditions: at 1 µM
[2] = biological target: Serine/threonine-protein kinase 33 (Homo sapiens) (UniProt Q9BYT3); conditions: at 10 µM
[3] = biological target: Serine/threonine-protein kinase PLK2 (Homo sapiens) (UniProt Q9NYY3); conditions: at 1 µM
[4] = biological target: Serine/threonine-protein kinase PLK2 (Homo sapiens) (UniProt Q9NYY3); conditions: at 10 µM
[5] = biological target: Tyrosine-protein kinase SYK (Homo sapiens) (UniProt P43405); conditions: at 1 µM
[6] = biological target: Tyrosine-protein kinase SYK (Homo sapiens) (UniProt P43405); conditions: at 10 µM
[7] = biological target: T1, Mitogen-activated protein kinase kinase kinase 7 (Homo sapiens) (UniProt O43318); conditions: at 1 µM
T1 sequence (whole entry): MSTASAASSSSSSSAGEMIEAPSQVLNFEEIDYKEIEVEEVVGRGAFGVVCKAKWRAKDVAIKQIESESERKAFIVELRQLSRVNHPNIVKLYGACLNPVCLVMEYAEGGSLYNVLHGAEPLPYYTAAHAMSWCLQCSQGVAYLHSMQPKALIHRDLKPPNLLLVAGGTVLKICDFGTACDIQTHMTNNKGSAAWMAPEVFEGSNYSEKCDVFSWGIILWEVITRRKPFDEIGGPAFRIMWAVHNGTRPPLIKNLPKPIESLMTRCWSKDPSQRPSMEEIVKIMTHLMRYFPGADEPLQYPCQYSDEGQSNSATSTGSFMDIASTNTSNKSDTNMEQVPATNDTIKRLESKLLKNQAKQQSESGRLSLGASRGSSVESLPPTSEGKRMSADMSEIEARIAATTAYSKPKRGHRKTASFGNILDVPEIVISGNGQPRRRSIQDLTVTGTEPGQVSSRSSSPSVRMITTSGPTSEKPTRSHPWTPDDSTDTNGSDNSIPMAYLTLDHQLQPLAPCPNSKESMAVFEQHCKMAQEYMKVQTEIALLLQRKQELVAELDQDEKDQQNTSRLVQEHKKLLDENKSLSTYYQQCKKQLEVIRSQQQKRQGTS

[8] = biological target: T1, Mitogen-activated protein kinase kinase kinase 7 (Homo sapiens); conditions: at 10 µM
[9] = biological target: T2, Serine/threonine-protein kinase TAO1 (Homo sapiens) (UniProt Q7L7X3); conditions: at 1 µM
T2 sequence (whole entry): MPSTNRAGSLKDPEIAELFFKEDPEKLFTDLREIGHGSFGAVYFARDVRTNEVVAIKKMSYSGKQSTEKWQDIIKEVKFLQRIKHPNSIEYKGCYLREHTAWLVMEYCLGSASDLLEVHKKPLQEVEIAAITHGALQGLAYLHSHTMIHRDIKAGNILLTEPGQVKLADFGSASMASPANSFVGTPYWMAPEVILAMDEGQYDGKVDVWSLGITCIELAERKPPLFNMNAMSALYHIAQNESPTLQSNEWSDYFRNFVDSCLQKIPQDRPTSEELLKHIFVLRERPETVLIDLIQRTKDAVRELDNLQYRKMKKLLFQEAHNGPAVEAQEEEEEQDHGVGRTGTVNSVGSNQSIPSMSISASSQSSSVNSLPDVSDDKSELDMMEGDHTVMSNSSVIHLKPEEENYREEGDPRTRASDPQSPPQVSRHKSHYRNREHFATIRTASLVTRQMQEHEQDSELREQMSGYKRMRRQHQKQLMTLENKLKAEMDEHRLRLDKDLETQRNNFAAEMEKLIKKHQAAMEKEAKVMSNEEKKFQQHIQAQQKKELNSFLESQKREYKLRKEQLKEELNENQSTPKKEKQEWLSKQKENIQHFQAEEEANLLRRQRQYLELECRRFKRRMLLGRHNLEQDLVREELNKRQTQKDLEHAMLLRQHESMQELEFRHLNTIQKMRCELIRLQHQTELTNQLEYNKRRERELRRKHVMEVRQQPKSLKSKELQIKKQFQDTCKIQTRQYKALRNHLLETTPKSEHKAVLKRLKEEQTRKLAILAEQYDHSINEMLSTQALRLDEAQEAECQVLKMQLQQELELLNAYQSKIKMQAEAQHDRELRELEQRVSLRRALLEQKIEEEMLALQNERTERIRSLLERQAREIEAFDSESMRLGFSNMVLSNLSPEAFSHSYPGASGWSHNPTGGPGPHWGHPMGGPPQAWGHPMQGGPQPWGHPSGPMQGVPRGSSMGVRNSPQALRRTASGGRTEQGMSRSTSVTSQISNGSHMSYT

[10] = biological target: T2, Serine/threonine-protein kinase TAO1 (Homo sapiens); conditions: at 10 µM

Sequence of Serine/threonine-protein kinase 33 (Homo sapiens) (Q9BYT3 whole entry, looked up): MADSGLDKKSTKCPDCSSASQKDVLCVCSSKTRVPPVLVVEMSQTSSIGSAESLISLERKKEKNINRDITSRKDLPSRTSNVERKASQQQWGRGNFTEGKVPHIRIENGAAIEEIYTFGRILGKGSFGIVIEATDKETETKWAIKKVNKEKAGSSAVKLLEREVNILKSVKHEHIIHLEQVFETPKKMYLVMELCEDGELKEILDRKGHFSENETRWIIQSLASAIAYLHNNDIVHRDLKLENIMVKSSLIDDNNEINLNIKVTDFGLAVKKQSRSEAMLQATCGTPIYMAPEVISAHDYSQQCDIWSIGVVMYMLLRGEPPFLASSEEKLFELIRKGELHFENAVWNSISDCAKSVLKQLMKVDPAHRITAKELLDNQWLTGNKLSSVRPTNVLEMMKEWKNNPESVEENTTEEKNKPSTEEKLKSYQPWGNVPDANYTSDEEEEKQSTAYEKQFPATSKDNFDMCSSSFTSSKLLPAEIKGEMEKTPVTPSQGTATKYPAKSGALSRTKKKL
Sequence of Serine/threonine-protein kinase PLK2 (Homo sapiens) (Q9NYY3 whole entry, looked up): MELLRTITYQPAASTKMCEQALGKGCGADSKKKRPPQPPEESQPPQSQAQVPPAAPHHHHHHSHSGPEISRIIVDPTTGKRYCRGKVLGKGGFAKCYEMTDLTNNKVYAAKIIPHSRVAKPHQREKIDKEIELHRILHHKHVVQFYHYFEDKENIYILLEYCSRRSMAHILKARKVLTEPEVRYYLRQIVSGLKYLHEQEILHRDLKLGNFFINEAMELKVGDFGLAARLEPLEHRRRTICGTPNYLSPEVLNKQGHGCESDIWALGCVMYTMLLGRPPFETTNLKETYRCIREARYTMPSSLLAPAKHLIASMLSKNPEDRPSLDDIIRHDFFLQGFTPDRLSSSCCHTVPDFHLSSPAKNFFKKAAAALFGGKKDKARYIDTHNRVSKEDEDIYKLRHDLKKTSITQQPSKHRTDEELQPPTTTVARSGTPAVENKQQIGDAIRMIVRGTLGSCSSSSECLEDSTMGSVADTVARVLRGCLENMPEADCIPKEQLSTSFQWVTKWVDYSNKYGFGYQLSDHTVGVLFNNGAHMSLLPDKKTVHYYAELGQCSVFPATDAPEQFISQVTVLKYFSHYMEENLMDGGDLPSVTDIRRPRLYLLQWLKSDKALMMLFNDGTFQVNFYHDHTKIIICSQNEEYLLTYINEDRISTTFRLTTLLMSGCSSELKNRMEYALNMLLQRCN

Row | SMILES | residual activity [1] [%] | residual activity [2] [%] | residual activity [3] [%] | residual activity [4] [%] | residual activity [5] [%] | residual activity [6] [%] | residual activity [7] [%] | residual activity [8] [%] | residual activity [9] [%] | residual activity [10] [%]
1 | O=C1Nc2ccc3ncsc3c2/C1=C/c1c[nH]cn1 | 62 | 25 | 49 | 17 | 101 | 53 | 16 | 1 | 11 | 0
2 | O=c1[nH]c2ccccc2n1C1CCN(Cc2ccc(-c3nc4cc5[nH]cnc5cc4nc3-c3ccccc3)cc2)CC1 | 100 | 95 | 91 | 92 | 125 | 76 | 97 | 96 | 102 | 65
3 | N/C(=N\[N+](=O)[O-])N/N=C\c1ccc(-c2cccc([N+](=O)[O-])c2)o1 | – | – | 99 | 98 | – | – | – | 89 | 91 | 88
4 | COc1ccc2c(c[n+](C)c3c4cc5c(cc4ccc23)OCO5)c1OC | 97 | 92 | – | 71 | 132 | 82 | 92 | 94 | – | 87
5 | COC(=O)[C@@]1(O)C[C@H]2O[C@]1(C)n1c3ccccc3c3c4c(c5c6ccccc6n2c5c31)C(=O)NC4 | 7 | 0 | – | 36 | 1 | 2 | -1 | -5 | 5 | 3
6 | O=[N+]([O-])/C=C/c1ccc2c(c1)OCO2 | 93 | 89 | 102 | 102 | 123 | 82 | 92 | 90 | 101 | 98
7 | CC(C)[C@H](CO)Nc1nc(Nc2cccc(Cl)c2)c2ncn(C(C)C)c2n1 | 89 | 53 | 101 | 86 | 102 | 60 | 73 | 20 | 82 | 26
8 | O=C1NC(=O)c2c1c1c3ccccc3n3c1c1c2c2ccccc2n1C1CCC3O1 | – | – | – | – | 90 | 80 | 88 | 89 | 75 | 69
9 | COc1cc(OC)c(/C=C2\C(=O)Nc3ccccc32)c(OC)c1 | 92 | 92 | 100 | 92 | 102 | 96 | 92 | 81 | 95 | 83
10 | COc1ccc2c(c1)/C(=C/c1cnc[nH]1)C(=O)N2 | – | 53 | – | – | – | – | 75 | 21 | 41 | 7
11 | CCc1nc(-c2ccc(OC)cc2)[nH]c1-c1ccncc1 | 105 | 100 | 112 | 100 | 113 | 107 | – | – | – | –
12 | CCn1cnc2c(Nc3cccc(Cl)c3)nc(N[C@@H]3CCCC[C@@H]3N)nc21 | 87 | 42 | 92 | 54 | 99 | 57 | 89 | 65 | 68 | 15
13 | c1cc(-c2cnn3cc(-c4ccc(OCCN5CCCCC5)cc4)cnc23)ccn1 | – | – | 82 | 85 | – | 59 | 57 | 13 | – | –
14 | C[S+]([O-])c1ccc(-c2nc(-c3ccc(F)cc3)c(-c3ccncc3)[nH]2)cc1 (stereo unspecified) | 106 | 109 | 116 | 103 | 112 | 101 | 106 | 101 | 100 | 77
15 | CC(C)(C)c1cc(C=C(C#N)C#N)cc(Br)c1O | 110 | 108 | – | 67 | 128 | – | 104 | 103 | 112 | 70
16 | O=C1c2ccccc2-c2nc3nnnn3nc21 | 103 | 100 | 73 | 34 | – | – | – | – | – | –
17 | COc1cc2ncnc(Nc3ccc(OCc4ccccc4)cc3)c2cc1OC | 100 | 105 | 108 | 105 | 116 | 82 | 99 | 96 | 108 | 91
